Source: PubChem BioAssay (several laboratories)
PABP polyA inh – PABP poly(A) RNA binding inhibitors, primary screen, biochemical, fluorescence polarization, uHTS; 290,000 tested, 1% active; Polyadenylate-binding protein 1 (Homo sapiens), P11940; inhibition, % at 35 µM;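 note: calls also rest on retests at 20 µM and on dose response follow-up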
MLLE-PAM2 inh – inhibitors of PABP1 MLLE–PAM2 peptide binding, primary screen, biochemical, fluorescence polarization, FITC-PAM2, GST-MLLE; Polyadenylate-binding protein 1 (Homo sapiens), P11940; inhibition, % at 20 µM; 360,000 tested, 0.36% active; AID 588489, 2011; in the data active = inhibition above about 35%, passing the limit was not always enough;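 note: plate controls were DMSO wells with GST-MLLE for no effect and wells lacking GST-MLLE protein for full effect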
M18AAP inhibitor – PfM18AAP inhibitors, malaria aminopeptidase, primary screen, biochemical, QFRET, recombinant enzyme; 290,000 tested, 1.2% active; M18 aspartyl aminopeptidase (Plasmodium falciparum 3D7); H-Glu-NHMec fluorogenic cleavage; inhibition, % at 7.35 µM; AID 1822, 2009;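 active = inhibition above the campaign mean inhibition over all tested compounds plus 3 SD, cut at about 28% in these data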;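 note: 0% = plate median of test compound wells and 100% = 2 mM ZnCl2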
eIF4E-4G inh – eIF4E–eIF4G protein interaction inhibitors, primary screen, biochemical, uHTS, TR-FRET, eIF4GI fragment | 220,000 tested, 0.37% active | Eukaryotic translation initiation factor 4E (Mus musculus) + Eukaryotic translation … | inhibition, % at 21.7 µM | TR-FRET eIF4E-eIF4GI(517-606) binding, 2 h;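 active = inhibition above about 30%, limit read from the data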;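 note: 0% = full FRET control wells and 100% = background wells lacking eIF4GI fragment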
PERK inhibitor – block of dimerizer-induced PERK translation repression, primary screen, PERK inhibitor project, CHO PERK-DD cells, SEAP luminescence, HTS; Eukaryotic translation initiation factor 2-alpha kinase 3 (Homo sapiens), Q9NZJ5; CHO PERK-DD fusion, SEAP luminescence translation reporter; inhibition, % at 5.6 µM; 220,000 tested, 0.17% active;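 active = inhibition above the mean inhibition of all tested compounds plus 3 SD, set separately per screening campaign, cut at about 2.9% in these data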;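 note: PERK kinase domain activated by AP20187 dimerizer at 100 nM; 0% = DMSO with dimerizer and 100% = rapamycin at 8.4 µM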
eIF4H inh – human eIF4H binding inhibitors, primary screen, translation initiation inhibitor project, biochemical, uHTS, fluorescence polarization; eIF4H fluorescence polarization binding assay; 290,000 tested, 0.94% active; Eukaryotic translation initiation factor 4H (Homo sapiens), Q15056; AID 2012, 2009; inhibition, % at 35 µM;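 note: calls also rest on retests at 20 µM and on dose response follow-up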
An asterisk follows results filed as active; ? = inconclusive; · = no result given; [ ] = another dose, or the depositor's remark. Hits are enriched below; roughly 2.4% of the tested compounds scored in any of these assays. Unless noted, the rule behind the calls is not given here.

SMILES | PABP polyA inh | MLLE-PAM2 inh | M18AAP inhibitor | eIF4E-4G inh | PERK inhibitor | eIF4H inh
Oc1ccc(-n2cccc2/C=N/n2cnnc2)cc1 | -10 | -26 | 1 | 0 | 2 | -11
Cc1ccc(SCC(=O)Nc2ccc(-c3nnc(-c4ccco4)o3)cc2)cc1 | 79* | 9 | 0 | -7 | 1 | 58*
O=C1ON=C(c2ccccc2)/C1=C/c1ccc(-c2ccccc2[N+](=O)[O-])o1 | 3 | 38 | 0 | 5 | 0 | 59
Cn1c(=O)cc(C(=O)N/N=C/c2ccc(Cl)cc2)[nH]c1=O | -2 | 6 | 2 | 1 | 2.9* | 3
CC(C)(C)OC(=O)NC(Cc1ccccc1)C(=O)N1CCC(C(=O)NCC(=O)Nc2ccc(F)cc2)CC1 (stereo unspecified) | ? | 38* | 4 | · | · | ?
Cc1cccc(NC(=O)CSc2cn[nH]n2)c1 | -4 | 6 | 13 | · | · | 2
Cc1c(OCC(=O)C(C)(C)C)ccc2c(-c3ccccc3)cc(=O)oc12 | -2 | -6 | 0 | · | · | 4
O=C(NN=Cc1c(O)ccc2ccccc12)c1ccncc1 | · | -61 | · | · | · | ·
CN1CCC(N(C)S(=O)(=O)c2ccc(NC(=O)COc3ccc(Br)cc3Cl)cc2)CC1 | · | -84 | · | · | · | ·
C[C@]12CS(=O)(=O)C[C@H]1SC(=S)N2c1ccccc1 | 21 | -7 | 25 | 3 | 4.7* | 5
N#Cc1c(-c2ccc(Cl)cc2)cc(-c2ccccc2)nc1SCC(=O)O | 14 | -1 | -2 | · | · | 0
COCCN1CCC(CNCc2cn(-c3cc(C)ccc3C)nc2-c2ccccc2)C1 (stereo unspecified) | -2 | -2 | -9 | -1 | -1 | 2
COCCCN(CC(=O)Nc1ccc(N2CCOCC2)cc1)S(=O)(=O)c1ccc(Cl)cc1 | -12 | -5 | -9 | 4 | -1 | 2
COc1ccc(N2C(=O)CC(SCCc3nc4ccccc4[nH]3)C2=O)cc1 (stereo unspecified) | -10 | 40* | -6 | 6 | 1 | -10
CC(=O)C1=C(O)C(=O)N(C)C1c1ccccc1[N+](=O)[O-] (stereo unspecified) | 0 | 39* | 1 | 1 | 0 | -17
CCC(C)N=CC1=C(O)C(C(=O)OC)C(C)(C)CC1=O (stereo unspecified) | 28 | -6 | 3 | -6 | 1 | -3
O=C(C1CCCN1S(=O)(=O)c1ccc(Cl)c(Cl)c1)N1CCCCC1 (stereo unspecified) | 8 | 4 | 6 | 2 | 0 | -1
O=C(COc1ccccc1)Nc1nc(-c2ccncc2)cs1 | 33 | 35* | 22 | · | · | -10
Cc1cc(NC(=O)C2CC(=O)N(c3ccc(F)cc3)C2)no1 (stereo unspecified) | -1 | 6 | -5 | · | · | -11
O=C(c1cccc(Br)c1)N1CCCc2ccccc21 | 2 | 2 | 1 | · | · | 4
Cc1cc(N2CCC(C)CC2)c(F)cc1[N+](=O)[O-] | 8 | -1 | 1 | 3 | 0 | 0
O=C(N/N=C/c1ccc(-c2ccccc2[N+](=O)[O-])o1)c1cncc(Br)c1 | 11 | 19 | 14 | -2 | 1 | 10
CC(=O)Nc1cc(-c2cccc(F)c2)cn2c(-c3ccccc3)cnc12 | · | -15 | · | · | · | ·
O=C(O)CSc1cc(NS(=O)(=O)c2ccc(Cl)cc2)c2ccccc2c1O | 16 | 40* | 14 | · | · | -2
CC1CC(C)(C)OC(C[N+]2(C)CCCCC2)O1 (stereo unspecified) | 52* | -132 | 2 | -1 | 0 | 0.6*
O/N=C1/CCc2cccc3cccc1c23 | 82* | 19 | 7 | 1 | 0 | 62*
